Laboratory results published in ChEMBL document CHEMBL1857833, “Screening and optimization of specific chemical series against human African Trypanosomiasis (HAT)”.
Screen size: about 4,400 compounds; about 390 (8.9%) showed an effect of 50% or more. For the sample, strong results were picked, then their nearest neighbours and some compounds at random.

System: Trypanosoma brucei
Assay: DNDI: Inhibition of Human African Trypanosomiasis, SBRI 427, in vitro at 2 ug.mL-1
Format: functional

| SMILES | % inhibition |
| --- | --- |
| O/N=C(\NCc1cccs1)c1ccc(Oc2c(F)c(F)cc(F)c2F)nc1 | 1% |
| Cc1ccc(C)c(N2CCN(Cc3coc(-c4ccc(OC(F)(F)F)cc4)n3)CC2)c1 | 33% |
| c1ccc(CNCc2coc(-c3cccc4ccccc34)n2)cc1 | 8% |
| COc1cccc(OC)c1CNCc1coc(-c2ccc(Br)cc2)n1 | 7% |
| Brc1ccc(-c2nc(CNC3CCN(Cc4ccccc4)CC3)co2)cc1 | 58% |
| COc1ccc(CN/C(=N\O)c2ccnc(Oc3cccc(C(C)C)c3)c2)cc1 | -1% |
| O/N=C(\NCC1CCCO1)c1ccc(Oc2c(F)c(F)cc(F)c2F)nc1 (stereo not drawn) | 25% |
| CC(C)N/C(=N\O)c1cccnc1OCC(C)(C)C | 100% |
| CCOc1ccccc1-c1nc(CN2CCCCC2)co1 | -1% |
| COc1cc(C)ccc1Oc1ncccc1/C(=N/O)N(C)C1CCN(C)CC1 | -9% |
| CC1CCCC(C)N1/C(=N\O)c1ccnc(Oc2ccc(F)c(Cl)c2)c1 (stereo not drawn) | 9% |
| CCOc1ccccc1-c1nc(Cn2ncc3c2CCCC3)co1 | 12% |
| CCOc1ccc(-c2nc(CNC3C[C@H]4CC[C@@H]3C4)co2)cc1 (stereo partly drawn) | 11% |
| Cc1cccc(Oc2nc(C)ccc2/C(N)=N/O)c1 | -4% |
| CCC(CC)N/C(=N\O)c1ccc(C)nc1Oc1ccc(C)cc1C | 34% |
| Cc1ccc(/C(=N/O)N2CC=CC2)c(Oc2cccc3ccc(C)nc23)n1 | 28% |
| O/N=C(/c1ccnc(Oc2ccc(F)c(F)c2)c1)N1CCCCCC1 | 12% |
| COCC(C)N/C(=N\O)c1ccnc(Oc2ccc(SC)cc2)c1 (stereo not drawn) | 86% |
| Fc1ccccc1-c1nc(CNCC(F)(F)C(F)(F)F)co1 | 21% |
| Cc1ccc(/C(=N/O)N(C)Cc2ccco2)c(Oc2cccc(C(C)C)c2)n1 | 67% |
| Cc1ccc(/C(=N/O)NCc2cccnc2)c(Oc2cccc(F)c2)n1 | 5% |
| CC(C)(C)COc1ncccc1/C(=N/O)NCC1CCCCC1 | -1% |
| CCCCN(CC)Cc1coc(-c2ccccc2Cl)n1 | 19% |

| SMILES | % inhibition |
| --- | --- |
| CN1CCC(N(C)Cc2coc(-c3cccc4ccccc34)n2)CC1 | 69% |
| O/N=C(/c1ccnc(Oc2cccc3c2CCCC3)c1)N1CCN(c2ccccc2)CC1 | 22% |
| CCOc1ccccc1-c1nc(CN2CCN(c3cccc(C)c3)C(C)C2)co1 (stereo not drawn) | -6% |
| Clc1ccccc1-c1nc(CN2CCN(C/C=C/c3ccccc3)CC2)co1 | -22% |
| Cc1ccc(/C(=N/O)NCC2CCCO2)c(Oc2cc(Cl)ccc2Cl)n1 (stereo not drawn) | 85% |
| C=COCCCNCc1coc(-c2ccc(C)cc2)n1 | -5% |
| CSc1ccc(Oc2nc(C)ccc2/C(=N/O)N2CCCc3ccccc32)cc1C | 10% |
| CC1CC(C)CN(/C(=N\O)c2ccc(Oc3cc(Cl)ccc3Cl)nc2)C1 (stereo not drawn) | 10% |
| Clc1ccc(-c2nc(CNC3C[C@H]4CC[C@@H]3C4)co2)c(Cl)c1 (stereo partly drawn) | 52% |
| CCN1CCN(Cc2coc(-c3ccc(Cl)cc3Cl)n2)CC1 | 22% |
| Clc1cccc(N2CCN(Cc3coc(-c4ccccc4Br)n3)CC2)c1 | 7% |
| Cc1ccc([C@@H](C)NCc2coc(-c3ccc(OC(F)(F)F)cc3)n2)cc1 | -17% |
| CCn1nccc1NCc1coc(-c2ccc(F)cc2)n1 | -5% |
| CC1CCCC(NCc2coc(-c3cccc4ccccc34)n2)C1C (stereo not drawn) | 71% |
| CCCN(CC1CC1)/C(=N\O)c1ccc(C)nc1Oc1cccc(C)c1 | -4% |
| O/N=C(/c1cccnc1Oc1cccc(C(F)(F)F)c1)N1CCN(C2CCCC2)CC1 | 85% |
| COc1cc(CNCc2coc(-c3ccc(C)cc3)n2)cc(OC)c1OC | 9% |
| COc1ccc(CN/C(=N\O)c2cccnc2Oc2cc(Cl)ccc2Cl)cc1 | 5% |
| O/N=C(\NCc1c(F)cccc1F)c1cccnc1Oc1ccccc1 | 98% |
| Cc1ccc(/C(=N/O)NCC2CC2)c(Oc2ccc(F)cc2)n1 | 33% |
| CCN1CCN(Cc2coc(-c3ccc(C(F)(F)F)cc3)n2)CC1 | 10% |
| CCC(C)(C)N/C(=N\O)c1ccc(C)nc1Oc1ccc(F)c(F)c1 | 11% |
| CC(C)c1ccc(Oc2ncccc2/C(=N/O)NC2CCc3ccccc32)cc1 (stereo not drawn) | 100% |

| SMILES | % inhibition |
| --- | --- |
| CCOc1ccccc1-c1nc(CN2CC[C@@H]3CCCC[C@@H]3C2)co1 | 16% |
| CCOc1ccc(-c2nc(Cn3ccnc3C(C)C)co2)cc1 | 10% |
| CCOc1ccc(Oc2cc(/C(=N/O)NCC3CCCCC3)ccn2)cc1 | 33% |
| CC(C)Oc1ccccc1Oc1ncccc1/C(=N/O)NCC1CCCO1 (stereo not drawn) | -11% |
| CSc1ccc(Oc2cc(/C(N)=N/O)ccn2)cc1 | 21% |
| CCOc1ccccc1-c1nc(CNC2CCN(Cc3ccccc3)C2)co1 (stereo not drawn) | 6% |
| COCCN/C(=N\O)c1ccnc(Oc2cccc(C(C)C)c2)c1 | 4% |
| COc1cc(C)ccc1Oc1nc(C)ccc1/C(=N/O)NC(C)C | 29% |
| Cc1cc(C)cc(CN/C(=N\O)c2ccc(Oc3ccc4oc5ccccc5c4c3)nc2)c1 | 32% |
| Clc1ccc(-c2nc(CNC3CCc4ccccc43)co2)c(Cl)c1 (stereo not drawn) | -4% |
| CCCN/C(=N\O)c1cccnc1Oc1ccccc1OCc1ccccc1 | -7% |
| COCC(C)N/C(=N\O)c1cccnc1Oc1ccccc1OC(C)C (stereo not drawn) | -8% |
| O/N=C(\NCC1CCCCC1)c1cccnc1OCC(F)(F)F | 0% |
| CC(C)Oc1ccccc1Oc1ncccc1/C(=N/O)NC1CCCCC1 | 99% |
| Fc1ccc(-c2nc(CNCCN3CCCC3)co2)cc1 | 1% |
| Fc1ccc(N2CCN(Cc3coc(-c4ccc(Cl)cc4Cl)n3)CC2)cc1 | 14% |
| CCc1ccc(Oc2ccc(/C(=N/O)N3CCCCC3)cn2)cc1 | 68% |
| COc1ccc(Oc2ncccc2/C(=N/O)NCC2CC2)cc1 | 99% |
| O/N=C(/c1cccnc1Oc1ccc(F)cc1Cl)N1CCCC1 | 13% |
| CCOc1ccccc1CN/C(=N\O)c1ccc(Oc2ccc(Cl)cc2)nc1 | 1% |
| Cc1cccc(Oc2ccc(/C(=N/O)NC(C)C)cn2)c1 | 8% |
| Cc1cccc(Oc2nc(C)ccc2/C(=N/O)N2CCN(c3ccc(F)cc3)CC2)c1 | 12% |
